# Structures can show the parent of a compound that is named as a salt. ± gives the standard deviation of the averaged measurements. Over roughly 3,100 compounds, “mean cytoplasmic OPP incorporation (global translation) relative to DMSO” has its median near 100; the lowest 2% begin near 56. For the sample, the lowest values were picked, then their nearest neighbours and some compounds at random.
# System: U2OS
# Assay: mean cytoplasmic OPP incorporation (global translation) relative to DMSO (% of DMSO); higher = more protein synthesis
# Conditions: 10 µM; 24 h
# Method: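 Primary image-based screen in U2OS cells: compounds at 10 uM for 24 h, then a 1 h o-propargyl-puromycin (OPP) pulse, click labelling, and high-throughput microscopy. Mean cytoplasmic OPP intensity and nuclei count were normalised to DMSO wells within each plate (DMSO = 100) and averaged over triplicate plates.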
row,SMILES,mean cytoplasmic OPP incorporation
1,O=C(CCCN1C(=O)c2cccc3cccc(c23)C1=O)NO [Nullscript],97.6
2,CCCCCS(=O)(=O)CCCCCCCCCCn1c(-c2ccc(O)cc2)c(C)c2cc(O)ccc21,104
3,COc1cc(NC(C)CCCN)c2ncccc2c1 (stereo not drawn) [Primaquine diphosphate],36.1
4,O=c1[nH]nc(Sc2ncc([N+](=O)[O-])s2)n1-c1ccc2c(c1)OCCO2,39.7 ± 16
5,O=[N+]([O-])c1ccccc1S(=O)(=O)NCC1CCC(CNCC2CCc3ccccc3C2)CC1 (stereo not drawn) [NTNCB hydrochloride],114
6,CCOC(=O)C1=CN(Cc2ccccc2)C=C(C(=O)OCC)C1c1ccccc1,99.2
7,C/C(=N\NC(=O)C1C(=O)NCC1c1ccccc1)c1cccc(Br)c1 (stereo not drawn),102
8,CC(=O)NCCc1c(Cc2ccccc2)[nH]c2ccccc12 [Luzindole],103
9,C[C@H](NC(=O)[C@@H]1CCCN1C(=O)[C@@H]1CCCN1C(=O)[C@@H](O)[C@H](N)Cc1ccccc1)C(N)=O [Apstatin],101
10,"N[C@@H](Cc1cc(I)c(Oc2ccc(O)cc2)c(I)c1)C(=O)O [3,5-Diiodo-L-thyronine]",103
11,CCC[C@H](NC(=O)/C(C#N)=C/c1cccc(Br)n1)c1ccccc1,27.2
12,CCN(CC)Cc1ccc2cc(COC(=O)Nc3ccc(C(=O)NO)cc3)ccc2c1 [ITF2357 (Givinostat)],104
13,CN1CCC(c2c(O)cc(O)c3c(=O)cc(-c4ccccc4Cl)oc23)C(O)C1 (stereo not drawn) [Flavopiridol (Alvocidib) HCl],58.4
14,CC(C)SC(=N)N [S-Isopropylisothiourea hydrobromide],102
15,O=C1NCCN1c1ncc([N+](=O)[O-])s1 [Niridazole],94.7
16,C[C@H](NC(=O)/C(C#N)=C/c1cccc(Br)n1)c1ccccc1,56.2 ± 5.9
17,C=C1C(=O)O[C@@H](CCC)[C@@H]1C(=O)O [Butyrolactone 3],100
18,CC(C)NCCN(C(C)C)S(=O)(=O)c1ccc(Cl)cc1Cl,95.9
19,COC(=O)[C@]12CCC(C)(C)C[C@H]1[C@H]1C(=O)C=C3[C@@]4(C)C=C(C#N)C(=O)C(C)(C)[C@@H]4CC[C@@]3(C)[C@]1(C)CC2 [Bardoxolone Methyl],25.6
20,COc1ccc(CN2C(=O)C(=O)c3cc(OC(F)(F)F)ccc32)cc1,102
21,"CCCn1c(=O)c2[nH]c(-c3ccccc3)nc2n(CCC)c1=O [1,3-Dipropyl-8-phenylxanthine]",99.1
22,C[C@H](CCC(=O)NCCS(=O)(=O)O)[C@H]1CC[C@H]2[C@@H]3CC[C@@H]4C[C@H](O)CC[C@]4(C)[C@H]3C[C@H](O)[C@]12C [Taurodeoxycholic acid],99.3
23,OCC1OC(n2cnc3c(NC4CCCC4)nc(Cl)nc32)C(O)C1O (stereo not drawn) [2-Chloro-N6-cyclopentyladenosine],116
24,CCCC[C@@H](C=O)NC(=O)OC(C)(C)C,101
25,CCN(CCN(C)C)C(=O)CNCc1cc(C(N)=O)ccn1,96.2
26,CN(C)c1nc(N)c(C(=O)Nc2cccnc2)nc1Cl [ACDPP hydrochloride],97.2
27,CCCCCCCCCCCCCCCC(=O)C1=C(O)[C@@H](CO)OC1=O,104

row,SMILES,mean cytoplasmic OPP incorporation
1,"C[C@H](NC(=O)/C(C#N)=C/c1ccc(O)c(O)c1)c1ccccc1 [Tyrphostin B44, (+) enantiomer]",96
2,CCCc1cc(C)[nH]c(=O)c1CNC(=O)c1cc(-c2ccnc(N3CCN(C)CC3)c2)cc2c1cnn2C(C)C,112
3,CCS(=O)(=O)c1cccc(-c2cc(C(=O)NC3CCN(C)CC3)c(C)c3[nH]c4ncc(C)cc4c23)c1,46.8
4,C[N+](C)([O-])CCNc1ccc(NCC[N+](C)(C)[O-])c2c1C(=O)c1c(O)ccc(O)c1C2=O [Banoxantrone dihydrochloride],87.9
5,CCCn1c(=O)c(C)cn2nc(N)nc12,104
6,CC(C)[C@H](C(=O)Nc1ccc(C(=O)NO)cc1)c1ccccc1,53
7,CCOc1ccccc1OCC1CNCCO1 (stereo not drawn) [Viloxazine hydrochloride],87.8
8,O=C(O)c1cc(O)ccc1O [Gentisic acid],101
9,CC(=O)Nc1ccccc1 [Acetanilide (Antifebrin)],102
10,O=C(/C=C/c1cccc(S(=O)(=O)Nc2ccccc2)c1)NO [Belinostat (PXD101)],65.5
11,Nc1ncn(C2CC(O)C(CO)O2)c(=O)n1 (stereo not drawn) [5-Aza-2-deoxycytidine],94.5
12,O=C(c1ccc(Cl)cc1Cl)n1nnc2ccccc21,111
13,CC(=O)OCCN1C(=O)c2c(C)nc3ccc(S(=O)(=O)N4CCOCC4)cc3c2C1=O [Ivachtin],105
14,CC1=C(/C=C/C(C)=C/C=C/C(C)=C/C(=O)O)C(C)(C)CCC1O (stereo not drawn) [4-Hydroxyretinoic acid],101
15,N[C@H](C(=O)O)[C@H](OCc1ccccc1)C(=O)O (racemic),103
16,CCCS(=O)(=O)c1nc(NC2CC2)cc(-c2ccc3c(ccn3C3CC(C)(C)NC(C)(C)C3)c2)n1,21.1
17,Cc1cnc(NC(=O)Nc2cc(Br)c(C)cc2OC[C@@H]2CNCCO2)cn1,45.6
18,CCCC(CCC)C(=O)NO [Valproic acid hydroxamate],110
19,O=C1c2c(O)ccc(O)c2C(=O)c2c(NCCNCCO)ccc(NCCNCCO)c21 [Mitoxantrone dihydrochloride],20.9
20,CC(C)Oc1ccc2c(=O)c3cc(C(=O)O)ccc3oc2c1,102
21,CC(=O)N[C@@H](CSCC=C(C)CCC=C(C)CCC=C(C)C)C(=O)O [Acetyl-S-farnesyl-L-cysteine],123
22,Cc1[nH]c2ccccc2c1CCNCc1ccc(/C=C/C(=O)NO)cc1 [Panobinostat],51.6
23,COc1cc(OC)c(NC(=O)Nc2cc(C)on2)cc1Cl,103
24,O=C1c2ccccc2C(=O)c2c(NCCc3ccc(O)cc3)ccc(NCCc3ccc(O)cc3)c21,120
25,Cc1cc2c(cc1C1(c3ccc(C(=O)O)cn3)CC1)C(C)(C)CCC2(C)C,109
26,COc1cc(C(=O)NC(=S)Nc2cccc(NC(=O)c3ccccc3)c2)cc(OC)c1OC,117

# — the supplement of paper PMC8183993
